Data taken from the supplement of paper PMC4166925.
± gives the standard deviation of the averaged measurements. Whole data set: some 33,000 sequences, median “E-score (dimensionless, -0.5 to 0.5)” near -0.046, cut for the highest 2% near 0.36. The list comes from a sample in which the highest values are over-represented; it also holds similar and randomly drawn sequences.
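Also: protein at 200 nM in PBS on universal double-stranded arrays.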

The sequences below were run on T1, SpTbr T-box DNA-binding domain (GST fusion) (assay: PBM E-score of 8-mer (E-score (dimensionless, -0.5 to 0.5)); Tbr is Tbrain of the sea star Patiria miniata (Pm) or the sea urchin Strongylocentrotus purpuratus (Sp); higher = stronger binding preference). Settings: the construct has about 5 more residues each side.
T1 sequence: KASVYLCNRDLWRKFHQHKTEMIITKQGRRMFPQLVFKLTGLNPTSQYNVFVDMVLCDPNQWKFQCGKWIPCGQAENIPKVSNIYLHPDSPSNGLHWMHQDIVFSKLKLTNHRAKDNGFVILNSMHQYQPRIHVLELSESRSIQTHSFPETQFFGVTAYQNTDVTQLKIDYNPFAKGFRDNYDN
Protocol: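 Universal protein-binding microarray (Agilent AMADID 016060, 60-bp probes with a 35-bp variable region) incubated with 200 nM GST-fused Strongylocentrotus purpuratus Tbr T-box DNA-binding domain (residues 362-554) in PBS pH 7.5. Scored for every ungapped 8-mer (given with its reverse complement) as E-score (range -0.5 to 0.5; >0.45 counts as bound) and Z-score of median probe intensity. Two replicate arrays (datasets 1 and 2).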
ACCAGCTA was tested, and the “PBM E-score of 8-mer” value was -0.0508 ± 0.0037. CTTGTCAC was tested, and the “PBM E-score of 8-mer” value was 0.39 ± 0.013. For GGAAGCAA, the “PBM E-score of 8-mer” value was -0.216 ± 0.074. For ACTTCAAT, the “PBM E-score of 8-mer” value was -0.0527 ± 0.032. With ATGAGAAC the “PBM E-score of 8-mer” value was -0.0381 ± 0.053. For GGACTTGA, the “PBM E-score of 8-mer” value was -0.12 ± 0.047. In the case of CCTTCACG, the “PBM E-score of 8-mer” value is reported as 0.278 ± 0.019. In the case of ATACAGGG, the “PBM E-score of 8-mer” value is reported as -0.276 ± 0.015. GGTCACAC was tested, and the “PBM E-score of 8-mer” value was 0.46 ± 0.013. In the case of CGGTGTGC, the “PBM E-score of 8-mer” value is reported as 0.0403 ± 0.015. For GTGGCCAC, the “PBM E-score of 8-mer” value was 0.225 ± 0.026. CGTCACAA was tested, and the “PBM E-score of 8-mer” value was 0.244 ± 0.0062. For AGGCTGGG, the “PBM E-score of 8-mer” value was -0.179 ± 0.012. In the case of AAGACGAT, the “PBM E-score of 8-mer” value is reported as -0.0524 ± 0.029. In the case of AAGGAGAG, the “PBM E-score of 8-mer” value is reported as -0.168 ± 0.0067. With AACAATTA the “PBM E-score of 8-mer” value was 0.0621 ± 0.089. With CCACATTC the “PBM E-score of 8-mer” value was 0.14 ± 0.06. For ATTCTGTC, the “PBM E-score of 8-mer” value was 0.04 ± 0.016. CTCCTCTC was tested, and the “PBM E-score of 8-mer” value was 0.0391 ± 0.091. With CAGTGTTC the “PBM E-score of 8-mer” value was 0.0165 ± 0.024. With CACAACAA the “PBM E-score of 8-mer” value was 0.285 ± 0.028. For ACGTGCCG, the “PBM E-score of 8-mer” value was 0.199 ± 0.058. In the case of GATGACCC, the “PBM E-score of 8-mer” value is reported as 0.12 ± 0.0038. In the case of ACCCCCCT, the “PBM E-score of 8-mer” value is reported as -0.162 ± 0.03. In the case of TACGTGAA, the “PBM E-score of 8-mer” value is reported as 0.0338 ± 0.073. For CAGGTCAA, the “PBM E-score of 8-mer” value was -0.18 ± 0.073. AAGAGGTA was tested, and the “PBM E-score of 8-mer” value was -0.272 ± 0.035. CGAGGTGC was tested, and the “PBM E-score of 8-mer” value was 0.445 ± 0.0072. In the case of ACACTTGA, the “PBM E-score of 8-mer” value is reported as 0.347 ± 0.0096. With AACCACGT the “PBM E-score of 8-mer” value was -0.161 ± 0.017. For CACCTCTA, the “PBM E-score of 8-mer” value was 0.416 ± 0.0043. In the case of AGTTGTTC, the “PBM E-score of 8-mer” value is reported as 0.00852 ± 0.024. ATTCACCG was tested, and the “PBM E-score of 8-mer” value was 0.0187 ± 0.041. GGTGAAAC was tested, and the “PBM E-score of 8-mer” value was -0.0179 ± 0.017. With AGGCGTTA the “PBM E-score of 8-mer” value was 0.434 ± 0.018. With CACCGATC the “PBM E-score of 8-mer” value was 0.154 ± 0.014. In the case of GTCAAGCA, the “PBM E-score of 8-mer” value is reported as 0.0528 ± 0.058. With CGATACAG the “PBM E-score of 8-mer” value was -0.0251 ± 0.13. With AAACCTTG the “PBM E-score of 8-mer” value was -0.17 ± 0.045. For CGCTACAA, the “PBM E-score of 8-mer” value was 0.107 ± 0.069. With GGCGACAC the “PBM E-score of 8-mer” value was 0.381 ± 0.0043. For ACCCGAAC, the “PBM E-score of 8-mer” value was -0.0199 ± 0.021. With ACCTGTCG the “PBM E-score of 8-mer” value was 0.37 ± 0.011. With ATTCACTC the “PBM E-score of 8-mer” value was 0.115 ± 0.056. In the case of CAAATGAG, the “PBM E-score of 8-mer” value is reported as -0.158 ± 0.037. AGTGCTAG was tested, and the “PBM E-score of 8-mer” value was 0.265 ± 0.049. In the case of CTCGAGAC, the “PBM E-score of 8-mer” value is reported as -0.0685 ± 0.051. In the case of CCGCAAAG, the “PBM E-score of 8-mer” value is reported as -0.233 ± 0.015. For GAACACCC, the “PBM E-score of 8-mer” value was 0.116 ± 0.0077. With CTGAACAC the “PBM E-score of 8-mer” value was -0.0318 ± 0.035. CGCATAGA was tested, and the “PBM E-score of 8-mer” value was -0.0202 ± 0.12. With CGGGGCTA the “PBM E-score of 8-mer” value was -0.315 ± 0.0072. For GATCACAC, the “PBM E-score of 8-mer” value was 0.479 ± 0.01. In the case of AGCGGTGC, the “PBM E-score of 8-mer” value is reported as -0.00638 ± 0.018. GGTTAGCA was tested, and the “PBM E-score of 8-mer” value was 0.257 ± 0.034. In the case of ACTCGCAC, the “PBM E-score of 8-mer” value is reported as 0.394 ± 0.035. AGTTCACA was tested, and the “PBM E-score of 8-mer” value was 0.442 ± 0.013. In the case of AGGTGGCA, the “PBM E-score of 8-mer” value is reported as 0.432 ± 0.015. In the case of CGCTAACC, the “PBM E-score of 8-mer” value is reported as 0.19 ± 0.0091. AATGTTAA was tested, and the “PBM E-score of 8-mer” value was -0.0502 ± 0.052. For CCCAACGG, the “PBM E-score of 8-mer” value was -0.055 ± 0.1. AGAGTGAT was tested, and the “PBM E-score of 8-mer” value was 0.231 ± 0.039. In the case of CAGGTGCG, the “PBM E-score of 8-mer” value is reported as 0.454 ± 0.01. With AGAGTGGG the “PBM E-score of 8-mer” value was -0.128 ± 0.066. CCTGTGCG was tested, and the “PBM E-score of 8-mer” value was 0.125 ± 0.025. With ATTCTCAC the “PBM E-score of 8-mer” value was 0.415 ± 0.015. With ACCGACAT the “PBM E-score of 8-mer” value was -0.042 ± 0.038. AACCTACG was tested, and the “PBM E-score of 8-mer” value was -0.159 ± 0.083. For ATGCGAGA, the “PBM E-score of 8-mer” value was 0.172 ± 0.017. With CGTGAACC the “PBM E-score of 8-mer” value was 0.353 ± 0.018. With AGTCACAC the “PBM E-score of 8-mer” value was 0.457 ± 0.0049. GCGCGCGC was tested, and the “PBM E-score of 8-mer” value was 0.0386 ± 0.035. With AGGTGACC the “PBM E-score of 8-mer” value was 0.151 ± 0.0043. With CAAAAAAA the “PBM E-score of 8-mer” value was -0.1537 ± 0.00074. ATGTTATA was tested, and the “PBM E-score of 8-mer” value was -0.0933 ± 0.013. With AGCACCGG the “PBM E-score of 8-mer” value was -0.0409 ± 0.027. In the case of CTCACATC, the “PBM E-score of 8-mer” value is reported as 0.377 ± 0.013. With ACAAGGTA the “PBM E-score of 8-mer” value was 0.0584 ± 0.021. For ATCGCACC, the “PBM E-score of 8-mer” value was 0.47 ± 0.006. With GGCGTCAC the “PBM E-score of 8-mer” value was 0.373 ± 0.024. In the case of GAAGGTGC, the “PBM E-score of 8-mer” value is reported as 0.41 ± 0.019. In the case of AAGCGTGG, the “PBM E-score of 8-mer” value is reported as 0.179 ± 0.047. AAGTAGAA was tested, and the “PBM E-score of 8-mer” value was 0.0466 ± 0.046. With AAGTTTGA the “PBM E-score of 8-mer” value was -0.0385 ± 0.021. CCAGCTTC was tested, and the “PBM E-score of 8-mer” value was -0.142 ± 0.058. For ACCAATGA, the “PBM E-score of 8-mer” value was -0.0571 ± 0.11. For CTTACGCA, the “PBM E-score of 8-mer” value was 0.0993 ± 0.0077. GACACATC was tested, and the “PBM E-score of 8-mer” value was 0.363 ± 0.028. For GTGCGTGA, the “PBM E-score of 8-mer” value was 0.316 ± 0.057. With CGTTGTTA the “PBM E-score of 8-mer” value was 0.142 ± 0.034. For AGTGGAGC, the “PBM E-score of 8-mer” value was -0.0127 ± 0.11. With CAGAGTTC the “PBM E-score of 8-mer” value was -0.129 ± 0.032. In the case of GGATTGGA, the “PBM E-score of 8-mer” value is reported as -0.187 ± 0.026. With GCACCCTA the “PBM E-score of 8-mer” value was 0.118 ± 0.032. For TAACCGAA, the “PBM E-score of 8-mer” value was -0.212 ± 0.034. With AGTGACAG the “PBM E-score of 8-mer” value was 0.3301 ± 0.0022. ATCTATGC was tested, and the “PBM E-score of 8-mer” value was -0.197 ± 0.03. In the case of GGTGTCTA, the “PBM E-score of 8-mer” value is reported as 0.292 ± 0.0045. GGAGGTCA was tested, and the “PBM E-score of 8-mer” value was 0.0169 ± 0.067. GTTGACAA was tested, and the “PBM E-score of 8-mer” value was 0.389 ± 0.016. ATTCTCAA was tested, and the “PBM E-score of 8-mer” value was 0.138 ± 0.062. For GAACTAAC, the “PBM E-score of 8-mer” value was 0.135 ± 0.023. In the case of AGGGTGTG, the “PBM E-score of 8-mer” value is reported as 0.449 ± 0.011. For GGTGACGA, the “PBM E-score of 8-mer” value was 0.418 ± 0.018. In the case of ACACCCCA, the “PBM E-score of 8-mer” value is reported as 0.376 ± 0.013. For AAGGGTGG, the “PBM E-score of 8-mer” value was 0.146 ± 0.028. In the case of TGTGACAA, the “PBM E-score of 8-mer” value is reported as 0.412 ± 0.0055. In the case of CAAGCTTC, the “PBM E-score of 8-mer” value is reported as -0.215 ± 0.013. With ACACATAT the “PBM E-score of 8-mer” value was 0.407 ± 0.0072. For CTTTGACA, the “PBM E-score of 8-mer” value was 0.174 ± 0.035.
